Assay outcomes: PubChem BioAssay, National Center for Advancing Translational Sciences (NCATS)
Compounds with a hit are over-represented: about 19% of the library has one in this group of screens.
Giardia killer – Giardia lamblia killing. Giardia lamblia trophozoite viability. activity change, % at 7.66 µM, hits read low. actives 0.15% (n = 340,000); in the data active = activity change below about -80%; inconclusive = between about -30% and that limit;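 note: parasites exposed to compound for two days anaerobically before the ATP read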
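Giardia lamblia trophozoites (100 cells/well) were incubated with compounds for 48 h at 37 deg C under anaerobic conditions. Viability was read as ATP content by one-step luminescence after 15-30 min at room temperature.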
TDP1 inh – inhibitors of human tyrosyl-DNA phosphodiesterase TDP1 | Potency, µM (series often up to 130 µM), actives largely listed as inhibitors | recombinant TDP1, AlphaScreen DNA substrate cleavage | Q9NUW8 | actives 0.28% (n = 350,000); note: nearly all actives have a fitted effect of over 40% in size
Target sequence (Q9NUW8 whole entry, looked up): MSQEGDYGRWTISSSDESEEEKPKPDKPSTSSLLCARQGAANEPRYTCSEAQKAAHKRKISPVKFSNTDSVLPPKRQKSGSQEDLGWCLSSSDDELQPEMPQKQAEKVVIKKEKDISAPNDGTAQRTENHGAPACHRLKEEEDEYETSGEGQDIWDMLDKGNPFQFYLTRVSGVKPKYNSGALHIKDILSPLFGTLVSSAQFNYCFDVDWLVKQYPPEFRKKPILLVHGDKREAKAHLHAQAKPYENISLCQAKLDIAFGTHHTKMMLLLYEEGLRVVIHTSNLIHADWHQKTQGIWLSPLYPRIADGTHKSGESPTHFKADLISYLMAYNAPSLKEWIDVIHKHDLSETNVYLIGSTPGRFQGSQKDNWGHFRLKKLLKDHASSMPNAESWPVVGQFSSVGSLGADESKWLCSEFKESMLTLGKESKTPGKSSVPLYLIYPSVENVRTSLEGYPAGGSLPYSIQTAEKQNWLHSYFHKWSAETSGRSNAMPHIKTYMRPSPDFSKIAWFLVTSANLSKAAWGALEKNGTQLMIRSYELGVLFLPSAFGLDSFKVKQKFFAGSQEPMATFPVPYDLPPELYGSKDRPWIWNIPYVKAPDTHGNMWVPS
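Compounds were preincubated with Tdp1 (1 nM final) for 15 min at room temperature before substrate (15 nM final) started a 5 min reaction; beads (10 ug/ml final) were then added for 10 min before AlphaScreen detection.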
TDP1 cell noCPT – qHTS for Inhibitors of human tyrosyl-DNA phosphodiesterase 1 (TDP1): qHTS in cells in absence of CPT; DT40 Tdp1-/- hTDP1 cells, no CPT, ATP luminescence, 48 h; Potency, µM (titrated, usually from 46.2 µM), usual class: inhibitors; AID 686978, 2013; actives 15% (n = 420,000); note: nearly all actives have a fitted effect of over 55% in size
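No-CPT arm: Tdp1-/-;hTDP1 DT40 cells (400/well) plus compounds, incubated ≥48 hr at 37 °C. Readout CellTiter-Glo luminescence.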
ELG1 repair inh – blocks ELG1-dependent DNA repair in HEK293T cells; HEK293T ELG1-luciferase reporter, luminescence, 16 h; DNA damage induced by 5-fluorouridine; AID 504467; actives 2.3% (n = 330,000); Potency, µM (highest dose often 46.1 µM), most hits filed as inhibitors; note: nearly all actives have a fitted effect of over 55% in size
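5-Fluorouridine DNA damage + compound/DMSO, 2,000 cells/well, 16 h, 37 °C/5% CO2. ONE-Glo, 30 min RT, luminescence. Readout = decrease in reporter signal.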
DT40 TDP1 CPT – DT40-hTDP1 cell growth loss with CPT; Potency, µM (highest dose often 46.2 µM), actives largely listed as inhibitors; actives 12% (n = 420,000); chicken DT40 Tdp1-/-;hTDP1 cells + 20 nM CPT, ATP luminescence, 48 h; note: nearly all actives have a fitted effect of over 55% in size
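Chicken DT40 Tdp1-/- cells stably complemented with human TDP1 were seeded at 400 cells/well in medium containing 20 nM camptothecin, exposed to pin-transferred compounds, and grown at 37 °C for at least 48 hr. Viability was read as ATP luminescence.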
IL-1B inflam inh – blocks inflammasome-driven IL-1 beta release; activity change, % at 57.5 µM; AID 743279; actives 4.7% (n = 360,000); THP-1 LPS/ATP IL-1B secretion, AlphaLISA, 16 h; active compounds read low; in the data active = activity change below about -50%; inconclusive = mostly about -30% to -49%
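Secreted IL-1B measured by AlphaLISA bead assay after 16 h compound exposure of THP-1 cells; compounds (final up to 57.5 uM) added 1 h before LPS (250 ng/mL) and ATP (1.25 mM) stimulation; lower signal means less secretion.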
Hits are given with their value; – = inactive; ? = inconclusive; · = not tested or not shown; [ ] = another dose, or the depositor's remark. Unless noted, calls come from the whole dose curve; as a rule, active = well fitted curve in the direction sought with a large enough effect; inconclusive = small, poorly fitted or top-dose-only effect, or another doubt; inactive = no such curve, though single readings can be large; an effect the other way counts as inactive or inconclusive.

SMILES	Giardia killer	TDP1 inh	TDP1 cell noCPT	ELG1 repair inh	DT40 TDP1 CPT	IL-1B inflam inh
O=C(Cn1c(-c2ccccc2)c[n+]2ccsc12)c1ccc([N+](=O)[O-])cc1	–	–	23.1µM	–	23.1µM	–
O=C(Nc1ccc(N2CCN(C(=O)c3ccc(Cl)cc3)CC2)cc1)c1cccnc1	–	–	?	?	?	?
COc1ccccc1Cc1c(-c2ccccc2)nc2ccc(Br)cn12	·	·	13µM	·	15µM	–
CC(=O)C1=C(C)NC(SCC(=O)Nc2nc3ccccc3s2)=C(C#N)C1c1ccc(Cl)cc1 (stereo not given)	–	–	18µM	?	?	–
O=c1oc2cccnc2n1CCS(=O)(=O)c1ccc(F)cc1	–	·	–	–	–	-66
CCCc1nnc(NC(=O)Cc2coc3ccc(C(C)C)cc23)s1	·	–	?	·	?	·
Cc1ccc(CNC(=O)c2nnn(CC(=O)Nc3cc(C)ccc3C)c2N)cc1	·	–	–	·	–	·
O=C(Nc1ccc2c(c1)OCCO2)C(C1CC1)N1CCN(C/C=C/c2ccccc2)CC1 (stereo not given)	·	·	?	·	?	–
C=C1[C@@H](O)CN(Cc2ccc(OC)cc2)S1(=O)=O	·	·	18µM	·	?	·
Nc1cc(S(=O)(=O)Nc2ccc(Cl)cc2)ccc1N1CCOCC1	–	–	5.2µM	15µM	7.3µM	–
CC(=O)Nc1ccc(NC(=O)c2ccc(COc3ccc(Cl)cc3Cl)o2)cc1	·	–	16µM	·	16µM	·
CC(=O)C(N=Nc1ccccc1)(Sc1nnc(-c2ccccc2)n1-c1ccccc1)C(C)=O	–	–	16µM	–	?	–
O=C(Nc1nccs1)c1ccc(NC(=O)C2CC=CCC2C(=O)O)cc1 (stereo not given)	–	–	–	?	–	–
CC(C)Sc1nc2sc3c(c2c(=O)n1-c1ccccc1)CCCC3	·	–[12.3 µM]	18.4µM	·	?	·
C(/CCc1ccccc1)=N\Nc1nc2ccccc2[nH]1	–	–	18.4µM	–	?	–
CCC(CC)C(=O)N(C)c1c(C)nc2c(OCc3cccc(Cl)c3)cccn12	·	·	12µM	·	21µM	–
CN1C(=O)/C(=C/c2ccccc2F)Sc2ccc(C(=O)N3CCCC3)cc21	–	–	?	?	?	-75
COc1ccc(/C=C2/CSC/C(=C/c3ccc(OC)c(OC)c3)C2=O)cc1OC	–	·	2.91µM	·	4.11µM	-116.8
CCOc1ccc(NC(=O)COC(=O)c2ncc(Cl)c(Cl)c2Cl)cc1	–	–	–	–	–	–
Cc1ccccc1C(=O)NCC(=O)NNC(=O)c1cccc(Cl)c1	–	–	?	–	–	–
Cc1cc(O)c(C(=O)/C=C/c2ccccc2Br)c(=O)o1	–	·	?	?	?	-77
O=C(c1cc(-c2ccc3c(c2)OCO3)on1)N1CCCCC1	–	–	–	?	–	–
O=C(Nc1ccccc1Cl)c1ccc(COc2ccc3c(c2)CCC3)cc1	–	–	–	?	–	–
O=C1CC(c2ccccc2)Cc2[nH]c(=O)c(C(=O)Nc3ccc(F)cc3)cc21 (stereo not given)	·	–	–	·	–	·
O=C(c1cn(-c2ccccc2)nc1-c1cccc([N+](=O)[O-])c1)N1CCCCC1	–	–	?	?	–	-95
SMILES	Giardia killer	TDP1 inh	TDP1 cell noCPT	ELG1 repair inh	DT40 TDP1 CPT	IL-1B inflam inh
COc1ccc(NC(=O)CSc2nc(C3CC3)nc3ccccc23)cc1	–	·	?	–	?	?
CC1=C([N+](=O)[O-])C(c2ccccc2C(F)(F)F)NC(=O)N1C (stereo not given)	–	–	–	–	–	–
CCc1c(C)sc2c1CCN(Cc1ccccc1)C2c1ccccc1 (stereo not given)	·	–	2.91µM	·	7.31µM	·
COC(=O)c1[nH]c2ccc(Br)cc2c1NC(=O)CN1CCCCC1CCO (stereo not given)	–	–	?	–	?	–
O=C(CN1C(=O)N/C(=C\c2ccccc2OCc2ccc(C(=O)O)cc2)C1=O)Nc1ccccc1F	–	–[0.0935 µM]	–	–	–	–
O=C(NCCn1cccn1)c1ccc(OC2CCN(CCc3ccccc3)CC2)cc1	–	·	–	–	–	-81
Cc1ccc(CN2C(=O)N(c3ccc(C)c(Cl)c3)S(=O)(=O)c3ccccc32)cc1	·	–	?	·	?	·
CCCCCCCCN1C(=O)[C@H](CC(=O)N2CCCCC2)C[C@@]2(C(=O)OC)CC(C)(C)CC=C12	·	·	6.5µM	·	8.2µM	–
COc1ccc(N2CCN(C(=O)[C@H](C)N3C(=O)C4CC=CCC4C3=O)CC2)cc1 (stereo not given in full)	–	–	–	–	–	–
Cc1cc(=O)[nH]c(NNC(=O)c2ccc(Cl)cc2)n1	·	·	–	·	–	–
O=C(CN1C(=O)C2C3C=CC(C3)C2C1=O)OCC(=O)c1ccc([N+](=O)[O-])cc1 (stereo not given)	–	–	?	?	?	-69
COc1ccc(NC(=O)N2CCCC(c3nc(-c4ccc(C(C)C)cc4)no3)C2)cc1 (stereo not given)	–	–	21µM	?	?	-50
CC1(C)S[C@@H]2[C@H](NC(=O)C(C(=O)O)c3ccsc3)C(=O)N2[C@H]1C(=O)O (stereo not given in full)	·	·	–	·	–	·
COc1cc(NS(=O)(=O)c2ccc(Br)cc2)c(OC)cc1NC(=O)c1ccco1	–	–	?	?	?	–
CCCn1cc(S(=O)(=O)c2ccccc2)c(=O)c2cc(F)c(N3CCCCCC3)cc21	·	–	18µM	·	26µM	·
CN(C)/C=N/c1c(C#N)cnn1-c1ccc(F)c(Cl)c1	·	–	·	·	·	·
CCc1ccccc1NC(=O)C(CC)Sc1nc2cc3c(cc2c(=O)n1Cc1ccco1)OCO3 (stereo not given)	–	–	?	–	16µM	–
Cc1nc(C)c(-c2csc(Nc3ccc(O)cc3C)n2)s1	–	·	5.8µM	–	16.4µM	–
O=C(O)c1cc(/C=N\O)ccc1OCc1ccccc1	–	–	–	?	–	–
Cc1nc(SC(C)C(=O)NCC2CCCO2)c2cc(-c3ccccc3)sc2n1 (stereo not given)	–	–	15µM	?	15µM	-63
Fc1ccc(N2CCN(Cc3ccc4c(c3)CN(Cc3cccn3-c3ncccn3)CCO4)CC2)cc1	·	·	?	·	–[9.04 µM]	·
O=C(CCS(=O)(=O)c1ccc(Br)cc1)NC1CCCCCC1	–	–	?	–	–	–
CC(c1ccccc1)N1CCN(C(=O)CCl)CC1 (stereo not given)	–	–	18µM	–	12µM	-79
COc1ccc(C2CC(c3ccc(OC)c(OC)c3)=NN2C(=O)c2ccccc2)cc1 (stereo not given)	–	·	–	–	–	–
CCC(O)(CC)C(=O)N=Nc1c(O)[nH]c2ccccc12	–	–	–	–	–	–
O=C(NCCCN1CCOCC1)c1ccc(Sc2cccc(Cl)c2)c([N+](=O)[O-])c1	–	–	21µM	–	?	?
COc1cccc(OCc2cc(C(=O)N(Cc3nccn3C)C(C)C)no2)c1	–	–	–	–	–	–
NC(=O)c1ccccc1NC(=O)C1CCCN(c2ncnc3onc(-c4ccc(F)cc4)c23)C1 (stereo not given)	·	–	14.6µM	·	13µM	·
